Screening results as filed in PubChem BioAssay.
HSF1 inhib: HSF1 inhibition; NIH3T3-HGL HSE-luciferase, MG132-induced, luminescence 8 h; stronger effect = lower value; activity change, negative = inhibition, % at 7.5 µM (by protocol); 300,000 compounds, 0.77% hits;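 active = more than half of replicate wells show activity change below -50%, luminescence cut by over half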;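 note: luciferase reports HSF-1 transcriptional activity via heat shock element; 0% = median of DMSO wells and -100% = zero luminescence signal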
HSF-1 act: increases HSF-1 driven luciferase reporter signal; NIH3T3-HGL HSF-1 luciferase reporter, MG132, 8 h; 100% = twice DMSO control signal; activation, % at 9 µM; 300,000 compounds, 1.7% hits; AID 504408;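 active = mean replicate activation of at least 50% with a set share of replicates each reaching 50%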;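 note: 0% = median of the neutral control wells and 100% = twice that signal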
TLR4-MyD88 BLA: inhibitors of human TLR4-MyD88 binding | O00206+Q99836 | HeLa CL3-4 TLR4/MyD88 BLA complementation, FRET ratio | inhibition, % at 8.4 µM | 200,000 compounds, 0.18% hits | AID 861; in the data active = inhibition above about 25%;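 note: 0% = vehicle and 100% = reference inhibitor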
TLR9-MyD88 inh: TLR9-MyD88 interaction inhibition. inhibition, % at 4.98 µM. 340,000 compounds, 0.21% hits. Q9NR96+Q99836. CHO BLA complementation TLR9-MyD88, CCF4 FRET ratio;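 active = inhibition above the mean over all tested compounds plus 3 SD, cut at about 21% in these data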;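 note: 0% = DMSO only wells and 100% = clavulanate BLA inhibitor control wells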
NOD2-RIPK2 inh: NOD2-RIPK2 protein interaction inhibition; CHO BLA complementation NOD2-RIPK2, CCF4 ratio; inhibition, % at 4.98 µM; 360,000 compounds, 0.38% hits; in the data active = inhibition above about 21%;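 note: 0% = vehicle only and 100% = reference blocker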
Starred values were filed as active, the others as inactive. This is a sample that favours compounds with a hit; in the whole collection about 2.4% have one here.

How did CCN1CCN(/C=N/c2nc3c(s2)CCCC3)CC1 do in these assays?
HSF1 inhib: -55.4*; HSF-1 act: -59.8; TLR4-MyD88 BLA: -3.6; TLR9-MyD88 inh: 1.1; NOD2-RIPK2 inh: -1.7

Results for CCc1c(C)nc(SCC(=O)Nc2cccc(Br)c2)[nH]c1=O ?
HSF1 inhib: 21.5; HSF-1 act: 57.1*; TLR4-MyD88 BLA: -1.6; TLR9-MyD88 inh: 5.6; NOD2-RIPK2 inh: -4.9

Results for N#C/C(=C/c1ccc(N2CCOCC2)o1)c1nc2ccccc2[nH]1 ?
TLR4-MyD88 BLA: 3.8; TLR9-MyD88 inh: 15.4; NOD2-RIPK2 inh: 8.4

Results for Cc1ccc(C)c(C(=O)NCCN(C)C)c1 ?
HSF1 inhib: 1.3; HSF-1 act: -2.2; TLR4-MyD88 BLA: -4.7; TLR9-MyD88 inh: 11.5; NOD2-RIPK2 inh: -0.3

What do the screens show for `Brc1ccc(OCCOc2cccc3cccnc23)cc1`?
HSF1 inhib: 29.6; HSF-1 act: 67.2*; TLR4-MyD88 BLA: -2.8; TLR9-MyD88 inh: -10.9; NOD2-RIPK2 inh: -7.4

What do the screens show for `Cc1ccc(S(C)(=O)=O)cc1C(=O)OCC(=O)N(Cc1ccccc1)Cc1ccccc1`?
TLR9-MyD88 inh: -11.8; NOD2-RIPK2 inh: 1.1

What do the screens show for `O=C(N1CCOCC1)N1[C@H](COCc2ccccc2)C=CS1(=O)=O`?
NOD2-RIPK2 inh: -5.9

Results for Cc1ccc(NC(=O)NC2CCCCC2)cc1Cl ?
TLR4-MyD88 BLA: 8.9; TLR9-MyD88 inh: -6.3; NOD2-RIPK2 inh: 2.0

What do the screens show for `COc1cc(/C=C2\CCC/C(=C\c3ccc(O)c(OC)c3)C2=O)ccc1O`?
HSF1 inhib: 81.1; HSF-1 act: 113.7*; TLR9-MyD88 inh: -1.7; NOD2-RIPK2 inh: 3.5

What do the screens show for `O=C(CSc1nnc2ccccn12)NNC(=O)c1cccc(Cl)c1`?
TLR9-MyD88 inh: 5.2; NOD2-RIPK2 inh: -6.5

How did Nc1ccc2c(c1)C(=O)C(=O)c1ccccc1-2 do in these assays?
HSF1 inhib: -94.9*; HSF-1 act: -95.3; TLR4-MyD88 BLA: -13.5; TLR9-MyD88 inh: 8.7; NOD2-RIPK2 inh: 16.1

How did CCn1c(C)nc2cc(-c3nc4n(n3)Cc3ccccc3-4)ccc21 do in these assays?
HSF1 inhib: -93.2*; HSF-1 act: -93.2; TLR4-MyD88 BLA: -6.2; TLR9-MyD88 inh: -3.4; NOD2-RIPK2 inh: 7.9

How did C=C(C)C1CC=C(C)/C(=N/NC(=O)c2cccs2)C1 (centres undefined) do in these assays?
HSF1 inhib: 36.7; HSF-1 act: 79.7*; TLR4-MyD88 BLA: -13.5; TLR9-MyD88 inh: -7.0; NOD2-RIPK2 inh: 5.5

How did CCCCCCC(NC(=O)Cc1ccc2ccccc2c1)C(=O)O (centres undefined) do in these assays?
TLR9-MyD88 inh: 0.7; NOD2-RIPK2 inh: -7.2

How did Cc1ccc(C2=NN(C(=O)CCC(=O)O)C(c3cccs3)C2)cc1 (centres undefined) do in these assays?
HSF1 inhib: 7.0; HSF-1 act: -6.1; TLR9-MyD88 inh: -1.1; NOD2-RIPK2 inh: -6.1

How did CCCCCOC(=O)c1[nH]c2c(c1C)C(=O)C(C(=O)OC)C(C)C2 (centres undefined) do in these assays?
HSF1 inhib: 57.1; HSF-1 act: 76.2*; TLR4-MyD88 BLA: -6.9; TLR9-MyD88 inh: 3.0; NOD2-RIPK2 inh: 8.2

How did O=C(NC(=S)NNC(=O)c1cccs1)c1ccccc1 do in these assays?
HSF1 inhib: 5.8; HSF-1 act: 9.6; TLR9-MyD88 inh: 11.4; NOD2-RIPK2 inh: 0.8

What do the screens show for `O=S(=O)(NCc1ccccc1Cl)c1ccc(-n2cnnn2)cc1`?
HSF1 inhib: 2.4; HSF-1 act: -6.6; TLR9-MyD88 inh: -1.0; NOD2-RIPK2 inh: -4.7

How did O=C(O)Cn1c(SCCOc2ccc(Cl)cc2)nc2ccccc21 do in these assays?
HSF1 inhib: 26.9; HSF-1 act: 63.1*; TLR9-MyD88 inh: -7.6; NOD2-RIPK2 inh: 9.6

Results for COC(=O)c1sc(S(=O)(=O)NC(Cc2ccccc2)C(=O)O)c(C(=O)OC)c1C (centres undefined) ?
TLR9-MyD88 inh: -11.2; NOD2-RIPK2 inh: -12.1

How did CCn1c(-c2cc(-c3ccccc3)sc2N)n[nH]c1=S do in these assays?
HSF1 inhib: 28.9; HSF-1 act: 64.3*; NOD2-RIPK2 inh: 0.5

What do the screens show for `COc1ccc(Cn2cc(CN3CC(N4CCCC4)CS3(=O)=O)nn2)cc1` (centres undefined)?
NOD2-RIPK2 inh: -8.8

What do the screens show for `Clc1cccc(/C=N/Nc2nnc(Cl)c3ccccc23)c1`?
HSF1 inhib: 49.7; HSF-1 act: 57.5*; TLR4-MyD88 BLA: -11.0; TLR9-MyD88 inh: 4.4; NOD2-RIPK2 inh: -12.1

Results for Cc1oc2cc(O)ccc2c(=O)c1-c1cnn(-c2ccccc2)c1 ?
HSF1 inhib: 13.9; HSF-1 act: -1.0; TLR4-MyD88 BLA: -1.5; TLR9-MyD88 inh: 8.3; NOD2-RIPK2 inh: -0.7

How did O=C(CC(c1ccco1)S(=O)(=O)c1ccccc1)c1ccccc1 (centres undefined) do in these assays?
HSF1 inhib: 65.1; HSF-1 act: 84.9*; TLR4-MyD88 BLA: -8.6; TLR9-MyD88 inh: 7.2; NOD2-RIPK2 inh: -5.1

How did NC(=O)C1CC(=O)N(c2ccc(OCC(=O)N3CCCC3)cc2)C1 (centres undefined) do in these assays?
TLR9-MyD88 inh: -7.3; NOD2-RIPK2 inh: 1.6

How did COc1ccc(CNc2cccc3[nH]c(C(F)(F)F)nc23)cc1OC do in these assays?
HSF1 inhib: -6.6; HSF-1 act: 8.3; TLR9-MyD88 inh: 0.7; NOD2-RIPK2 inh: 8.9

Results for Nc1cc2c(cc1Cl)-c1ccc(Cl)cc1C2 ?
NOD2-RIPK2 inh: -10.5

How did CCOc1cc(OCC)cc(C(=O)Nc2cccnc2)c1 do in these assays?
HSF1 inhib: 18.2; HSF-1 act: 58.8*; TLR4-MyD88 BLA: 17.1; TLR9-MyD88 inh: 0.7; NOD2-RIPK2 inh: 2.4

How did Cc1ccc(-c2nnc(SCC(=O)Nc3ccccc3F)o2)cc1 do in these assays?
HSF1 inhib: -53.8*; HSF-1 act: -60.1; TLR4-MyD88 BLA: 3.1; TLR9-MyD88 inh: -1.3; NOD2-RIPK2 inh: 3.1

Results for COc1cccc(-n2nc(C#N)c(Cl)cc2=O)c1 ?
HSF1 inhib: 155.3; HSF-1 act: 224.6*; TLR4-MyD88 BLA: 6.1; TLR9-MyD88 inh: 17.2; NOD2-RIPK2 inh: 69.6*

What do the screens show for `COc1cc2sc(NC(=O)c3ccco3)nc2cc1Cl`?
HSF1 inhib: 12.0; HSF-1 act: 25.7; TLR9-MyD88 inh: -6.6; NOD2-RIPK2 inh: -4.0

What do the screens show for `CC1(CC(=O)N/N=C/c2ccc(OCc3ccc(Cl)cc3Cl)cc2)OCCCO1`?
HSF1 inhib: 31.1; HSF-1 act: 53.6*; TLR4-MyD88 BLA: 0.4; TLR9-MyD88 inh: -2.0; NOD2-RIPK2 inh: -9.2

How did Nc1ncnc2c1ncn2[C@@H]1O[C@H](CNCc2cccc(C#Cc3ccccc3)c2)[C@@H](O)[C@H]1O do in these assays?
TLR9-MyD88 inh: -6.7; NOD2-RIPK2 inh: 1.4
